Test results as given in PubChem BioAssay (Tox21).
Results filed as inconclusive are left out. The source made the active and inactive calls. Unless noted, calls follow the shape of the dose curve; as a rule, active = well fitted curve in the direction sought with a large enough effect in the repeat runs; inconclusive = weak or mixed curves; inactive = no such curve, though single readings can be large; an effect the other way counts as inactive or inconclusive.

Experiments:
[1] = qHTS assay to identify small molecule antagonists of the glucocorticoid receptor (GR) signaling pathway - cell viability counter screen (AID 720693); also: nearly all actives have a fitted effect of over 55% in size
[2] = qHTS assay for identifying genotoxic compounds that show differential cytotoxicity against isogenic chicken DT40 cell lines with known DNA damage response pathways - wild type cell line (AID 743012); also: nearly all actives have a fitted effect of over 60% in size
Procedure, shortened: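 300 wt DT40 cells/well; cpd (DMSO) pintool-transferred after ~0.5 h at 37 C/5% CO2; 40 h incubation; CellTiter-Glo added, 30 min RT; luminescence read.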

[3] = qHTS assay for identifying genotoxic compounds that show differential cytotoxicity against isogenic chicken DT40 cell lines with known DNA damage response pathways - Rev3 mutant cell line (AID 743014); also: nearly all actives have a fitted effect of over 55% in size
[4] = qHTS assay for identifying genotoxic compounds that show differential cytotoxicity against isogenic chicken DT40 cell lines with known DNA damage response pathways - Rad54/Ku70 mutant cell line (AID 743015); also: nearly all actives have a fitted effect of over 60% in size
[5] = qHTS assay to identify small molecule antagonists of the androgen receptor (AR) signaling pathway - cell viability counter screen (AID 743033; also: nearly all actives have a fitted effect of over 45% in size)
[6] = qHTS assay to identify small molecule antagonists of the androgen receptor (AR) signaling pathway using the MDA cell line - cell viability counter screen (AID 743041; also: nearly all actives have a fitted effect of over 45% in size)
Procedure, shortened: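 Cytotoxicity counter screen: MDA-kb2 AR-luc cells, compound + R1881, 16 h, 37C, 0% CO2; CellTiter-Fluor added at 15.5 h, fluorescence read after 30 min.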

[7] = qHTS assay to identify small molecule antagonists of the thyroid receptor (TR) signaling pathway - cell viability counter screen (AID 743064); also: nearly all actives have a fitted effect of over 50% in size
Procedure, shortened: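 Viability of T3-stimulated (1 nM final) GH3.TRE-Luc cells is measured by CellTiter-Fluor fluorescence after 23.5 h compound exposure at 37 °C plus 30 min reagent incubation.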

[8] = qHTS assay to identify small molecule antagonists of the thyroid receptor (TR) signaling pathway (AID 743065); also: series mostly up to about 70 µM; nearly all actives have a fitted effect of over 55% in size
Procedure, shortened: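 GH3.TRE-Luc rat pituitary cells (two TREs driving luciferase) were dosed with compound, then stimulated with 1 nM T3 (final) for 23.5 h at 37 C. ONE-Glo luminescence was the read-out, with CellTiter-Fluor fluorescence as the cytotoxicity counter-screen.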

[9] = test system: thyroid hormone receptor (rat, GH3 cells); assay: qHTS assay to identify small molecule agonists of the thyroid receptor (TR) signaling pathway (AID 743066; calls by dose curve)
[10] = qHTS assay to identify small molecule antagonists of the estrogen receptor alpha (ER-alpha) signaling pathway - cell viability counter screen (AID 743074; calls by dose curve;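 also: HEK293 cells carrying ER-alpha-UAS-bla reporter stimulated with 17beta-estradiol; nearly all actives have a fitted effect of over 45% in size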)
[11] = target: Estrogen receptor (Homo sapiens) (UniProt P03372); assay: qHTS assay to identify small molecule agonists of the estrogen receptor alpha (ER-alpha) signaling pathway (AID 743075; calls by dose curve;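 also: HEK293 GripTite cells with ER-alpha and UAS-driven beta-lactamase reporter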)
Sequence of Estrogen receptor (Homo sapiens) (P03372 whole entry, looked up): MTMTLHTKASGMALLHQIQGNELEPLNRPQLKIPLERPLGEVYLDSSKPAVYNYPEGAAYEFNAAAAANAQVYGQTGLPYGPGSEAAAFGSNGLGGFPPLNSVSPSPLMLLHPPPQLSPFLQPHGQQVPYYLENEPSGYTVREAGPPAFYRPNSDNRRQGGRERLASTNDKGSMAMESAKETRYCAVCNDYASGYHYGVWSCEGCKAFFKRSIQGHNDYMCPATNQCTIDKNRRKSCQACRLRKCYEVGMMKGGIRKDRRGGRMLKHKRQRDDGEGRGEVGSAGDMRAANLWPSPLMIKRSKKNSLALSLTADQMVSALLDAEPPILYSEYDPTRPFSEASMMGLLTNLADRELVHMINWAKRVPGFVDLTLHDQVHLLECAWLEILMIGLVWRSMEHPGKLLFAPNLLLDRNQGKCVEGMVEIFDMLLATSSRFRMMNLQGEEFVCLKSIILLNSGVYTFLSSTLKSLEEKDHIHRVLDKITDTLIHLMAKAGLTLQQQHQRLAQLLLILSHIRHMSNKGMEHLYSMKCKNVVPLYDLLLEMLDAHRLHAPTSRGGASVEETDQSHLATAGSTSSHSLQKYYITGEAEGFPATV

[12] = target: Estrogen receptor (Homo sapiens) (UniProt P03372); assay: qHTS assay to identify small molecule agonists of the estrogen receptor alpha (ER-alpha) signaling pathway using the BG1 cell line (AID 743079); also: nearly all actives have a fitted effect of over 20% in size
[13] = qHTS assay to identify small molecule antagonists of the estrogen receptor alpha (ER-alpha) signaling pathway using the BG1 cell line (AID 743080; calls by dose curve; also: series mostly up to about 70 µM; nearly all actives have a fitted effect of over 25% in size)
Procedure, shortened: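 Antagonist mode: compounds in DMSO were pinned onto BG1-Luc-4E2 cells alongside 17beta-estradiol agonist, incubated 21.5 h, and ERE-driven luciferase measured with ONE-Glo. Cytotoxicity was multiplexed using CellTiter-Fluor fluorescence.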

[14] = qHTS assay to identify small molecule antagonists of the estrogen receptor alpha (ER-alpha) signaling pathway using the BG1 cell line - cell viability counter screen (AID 743081);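 also: compound given together with 17beta-estradiol as the ER stimulus; series mostly up to about 70 µM; nearly all actives have a fitted effect of over 45% in size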
Aromatase (Homo sapiens) = Aromatase (Homo sapiens) (UniProt P11511); assay: qHTS assay to identify aromatase inhibitors (AID 743083); also: series mostly up to about 70 µM; nearly all actives have a fitted effect of over 55% in size
Sequence of Aromatase (Homo sapiens) (P11511 whole entry, looked up): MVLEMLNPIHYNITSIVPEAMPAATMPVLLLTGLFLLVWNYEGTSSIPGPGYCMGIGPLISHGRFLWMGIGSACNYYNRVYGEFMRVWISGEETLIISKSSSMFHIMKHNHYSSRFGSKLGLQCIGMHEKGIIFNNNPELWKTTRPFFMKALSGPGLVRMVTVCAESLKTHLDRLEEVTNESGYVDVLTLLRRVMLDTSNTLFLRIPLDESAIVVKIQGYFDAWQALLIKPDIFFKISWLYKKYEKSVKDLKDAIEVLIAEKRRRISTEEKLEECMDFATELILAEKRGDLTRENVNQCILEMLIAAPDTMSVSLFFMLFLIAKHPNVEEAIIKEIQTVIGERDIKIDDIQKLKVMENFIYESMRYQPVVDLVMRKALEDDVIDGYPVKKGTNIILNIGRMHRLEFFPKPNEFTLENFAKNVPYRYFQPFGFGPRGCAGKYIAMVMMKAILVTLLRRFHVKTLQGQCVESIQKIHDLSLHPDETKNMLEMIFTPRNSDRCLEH

[15] = target: Estrogen receptor (Homo sapiens) (UniProt P03372); assay: qHTS assay to identify small molecule antagonists of the estrogen receptor alpha (ER-alpha) signaling pathway (AID 743069; active = well fitted curve in the direction sought with a large enough effect in the signal ratio in the repeat runs, not every such curve was filed as active; the % refers to the signal ratio)
Procedure, shortened: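 Beta-lactamase FRET fluorescence is read after 2 hr at room temperature with LiveBLAzer B/G substrate. Before that, ER-alpha-bla HEK293 cells sit 4 hr after plating, then receive compound plus 17beta-estradiol and incubate 18 hr at 37C.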

[16] = target: Androgen receptor (Homo sapiens) (UniProt P10275); assay: qHTS assay to identify small molecule antagonists of the androgen receptor (AR) signaling pathway (AID 743035; active = well fitted inhibition curve with a large enough effect in the signal ratio in the repeat runs, not every such curve was filed as active; the % refers to the signal ratio)
Sequence of Androgen receptor (Homo sapiens) (P10275 whole entry, looked up): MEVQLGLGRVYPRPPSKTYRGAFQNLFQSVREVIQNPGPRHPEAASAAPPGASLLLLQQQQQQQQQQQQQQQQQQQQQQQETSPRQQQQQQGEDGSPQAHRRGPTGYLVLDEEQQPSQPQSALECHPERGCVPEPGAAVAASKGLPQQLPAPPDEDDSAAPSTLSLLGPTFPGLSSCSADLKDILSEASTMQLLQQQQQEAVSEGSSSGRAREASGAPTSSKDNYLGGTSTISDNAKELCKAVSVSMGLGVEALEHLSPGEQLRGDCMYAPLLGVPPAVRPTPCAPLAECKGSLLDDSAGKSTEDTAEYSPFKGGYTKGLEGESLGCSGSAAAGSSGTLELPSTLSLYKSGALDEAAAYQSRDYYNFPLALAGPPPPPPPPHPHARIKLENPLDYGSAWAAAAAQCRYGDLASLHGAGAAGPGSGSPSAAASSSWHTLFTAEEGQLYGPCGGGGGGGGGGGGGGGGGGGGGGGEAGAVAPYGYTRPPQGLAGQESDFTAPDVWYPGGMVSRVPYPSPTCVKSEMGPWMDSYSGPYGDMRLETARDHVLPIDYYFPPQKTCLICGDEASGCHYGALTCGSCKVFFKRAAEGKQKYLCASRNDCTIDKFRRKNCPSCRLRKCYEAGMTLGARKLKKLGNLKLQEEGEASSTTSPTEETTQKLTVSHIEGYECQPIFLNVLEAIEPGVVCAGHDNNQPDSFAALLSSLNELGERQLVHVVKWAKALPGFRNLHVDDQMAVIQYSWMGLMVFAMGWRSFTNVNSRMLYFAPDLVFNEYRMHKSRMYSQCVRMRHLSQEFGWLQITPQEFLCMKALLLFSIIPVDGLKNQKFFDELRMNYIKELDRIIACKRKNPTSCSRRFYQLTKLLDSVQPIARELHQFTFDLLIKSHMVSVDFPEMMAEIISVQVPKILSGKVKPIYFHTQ
Procedure, shortened: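 In this cell-based reporter screen, compounds were tested in concentration series against R1881-activated HEK293 cells expressing beta-lactamase under UAS control; after 16 h at 37C, FRET substrate was added and fluorescence read 2 h later.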

[17] = target: Androgen receptor (Homo sapiens) (UniProt P10275); assay: qHTS assay to identify small molecule agonists of the androgen receptor (AR) signaling pathway (AID 743036; active = well fitted activation curve with a large enough effect in the signal ratio in the repeat runs, with a control signal flat, not every such curve was filed as active; the % refers to the signal ratio)
Procedure, shortened: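 Screening used 2,000 AR-bla HEK293 cells per well, treated 16 h at 37C with test compounds in DMSO alongside positive and DMSO-only controls; beta-lactamase activity was then read by LiveBLAzer B/G FRET fluorescence after 2 h at room temperature.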

[18] = target: Androgen receptor (Homo sapiens) (UniProt P10275); assay: qHTS assay to identify small molecule agonists of the androgen receptor (AR) signaling pathway using the MDA cell line (AID 743040; also: nearly all actives have a fitted effect of over 20% in size)
Procedure, shortened: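 Luciferase read-out, ONE-Glo, 30 min RT. Cells: MDA-kb2 AR-luc, MMTV promoter with AR and GR response elements. Compound exposure 16 h, 37C, 0% CO2, after 5 h pre-incubation. qHTS agonist mode.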

[19] = target: Androgen receptor (Homo sapiens) (UniProt P10275); assay: qHTS assay to identify small molecule antagonists of the androgen receptor (AR) signaling pathway using the MDA cell line (AID 743042; also: nearly all actives have a fitted effect of over 55% in size)
Procedure, shortened: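 MDA-kb2 breast carcinoma cells carrying MMTV-luciferase (AR/GR responsive) were co-treated with compounds and the agonist R1881 for 16 h at 37C. Inhibition read as ONE-Glo luminescence; CellTiter-Fluor fluorescence measured in parallel for cytotoxicity.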

Measured: Potency

O=C(O)c1ccccc1-c1ccc(C(F)(F)F)cc1
not listed: [15] | [16] | [17] | [18] | [19]
inactive: all other assays above

CNc1ncnc2nc[nH]c12
not listed: [16] | [17] | [18] | [19]
inactive: all other assays above

Nc1cc(C(Cl)=C(Cl)Cl)c(S(N)(=O)=O)cc1S(N)(=O)=O
not listed: [16] | [17] | [18] | [19]
inactive: all other assays above

CO[Si](CCCNCCC[Si](OC)(OC)OC)(OC)OC
not listed: [16] | [17] | [18] | [19]
inactive: all other assays above

O=S(=O)(O)c1ccccc1O
not listed: [10]
inactive: all other assays above

CCCCN(CCO)CCO
not listed: [16] | [17] | [18] | [19]
inactive: all other assays above

COc1cccc(Br)c1
inactive: all assays above

CCCOCC(C)OCC(C)O (configuration not stated)
not listed: [6] | [11] | [12] | [13] | [15] | [17]
inactive: all other assays above
